CYP2C9 inhib = inhibitors of human CYP2C9; P11712; CYP2C9 Supersomes, luciferin-H conversion, luminescence; inhibition, % at 5 µM; hit rate 20% among 96,000;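 active = blocking of liver enzyme CYP2C9 beyond about 50% at 5 µM, limit read from the data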
sEH act = soluble epoxide hydrolase (human) activation. activation, % at 2 µM. purified human sEH enzymatic activity, activator screen. hit rate 0.04% among 91,000. P34913; in the data active = activation above about 37%
Target sequence (P34913 whole entry, looked up): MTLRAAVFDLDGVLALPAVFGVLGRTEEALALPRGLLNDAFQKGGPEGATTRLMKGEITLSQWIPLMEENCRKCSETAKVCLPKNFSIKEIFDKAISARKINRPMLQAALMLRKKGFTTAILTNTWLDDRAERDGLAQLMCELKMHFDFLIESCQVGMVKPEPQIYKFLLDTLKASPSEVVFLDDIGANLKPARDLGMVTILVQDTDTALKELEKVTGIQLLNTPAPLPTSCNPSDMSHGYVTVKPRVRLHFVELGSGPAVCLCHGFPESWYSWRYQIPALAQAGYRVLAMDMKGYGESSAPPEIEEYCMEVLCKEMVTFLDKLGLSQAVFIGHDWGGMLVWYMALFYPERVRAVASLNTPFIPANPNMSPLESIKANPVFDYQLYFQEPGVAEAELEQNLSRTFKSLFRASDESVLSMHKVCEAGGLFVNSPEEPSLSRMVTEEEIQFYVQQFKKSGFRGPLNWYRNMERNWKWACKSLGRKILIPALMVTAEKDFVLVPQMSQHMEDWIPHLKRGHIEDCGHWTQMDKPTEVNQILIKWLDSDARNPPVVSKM
CYP2C9 act = CYP2C9 (human) activation. activation factor at 5 µM. P11712. recombinant CYP2C9, luciferin-H conversion, luminescence; active compounds read high; factor 1 = untreated enzyme, 0 = blocked. hit rate 1.4% among 96,000;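 active = activation factor of 2 or more for CYP2C9 at a 5 µM dose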;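 note: 0 = sulfaphenazole-blocked wells and 1 = vehicle-only wells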
CYP2C19 inhib = inhibitors of human CYP2C19; CYP2C19 Supersomes, luciferin-H EGE luminescence, 30 min; inhibition, % at 5 µM; hit rate 21% among 96,000;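 active = CYP2C19 inhibition above a set limit at 5 µM in the primary screen, cut at about 50% in these data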;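 note: plate controls were negative control wells for no effect and 2.5 mM tranylcypromine positive control for full effect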
CYP2C19 activ = increases human CYP2C19 enzyme activity; 96,000 tested, under 10 active; recombinant CYP2C19, luciferin-H EGE luminescence; active compounds read high; 0 = fully inhibited enzyme, 1 = untreated enzyme; activation factor at 5 µM;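 active = activation factor of at least 2 at 5 µM in the primary screen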;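 note: 0 = wells with 2.5 mM tranylcypromine and 1 = vehicle-only wells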
sEH inhibitor = soluble epoxide hydrolase (human) inhibition; recombinant human sEH enzymatic activity assay; inhibition, % at 2 µM; hit rate 0.34% among 91,000; in the data active = inhibition above about 80%
* marks the source's active call; other numbers are inactive results. A selection: hits, their analogues and other compounds. The true share with any hit is near 27%.

Results for O=C(CSCc1ccc(F)cc1)N1CCOCC1 ?
CYP2C9 inhib: 16; sEH act: 2; CYP2C9 act: 0.8; CYP2C19 inhib: 56*; CYP2C19 activ: 0.4; sEH inhibitor: 1

Results for CCC(=O)N1CCc2cc(S(=O)(=O)NCCCN3CCN(Cc4ccccc4)CC3)ccc21 ?
CYP2C9 inhib: 25; sEH act: 2; CYP2C9 act: 0.7; CYP2C19 inhib: 19; CYP2C19 activ: 0.8; sEH inhibitor: 0

How did CSc1ccccc1C(=O)Nc1cccc(C(C)O)c1 (stereo unspecified) do in these assays?
CYP2C9 inhib: -12; sEH act: -6; CYP2C9 act: 1.1; CYP2C19 inhib: 0; CYP2C19 activ: 1; sEH inhibitor: 10

What do the screens show for `CC(=O)NCCc1ccc(S(=O)(=O)NC2OC(=O)c3ccccc32)cc1` (stereo unspecified)?
CYP2C9 inhib: -14; sEH act: -1; CYP2C9 act: 1.1; CYP2C19 inhib: -19; CYP2C19 activ: 1.2; sEH inhibitor: 0

Results for O=C1CCc2cc(S(=O)(=O)N3CCC(C(=O)NC4CCCCCCC4)CC3)ccc2N1 ?
CYP2C9 inhib: 57*; sEH act: -57; CYP2C9 act: 0.4; CYP2C19 inhib: 21; CYP2C19 activ: 0.8; sEH inhibitor: 56

How did O=C(O)CSc1nc(-c2ccccc2)nc2c1oc1ccccc12 do in these assays?
CYP2C9 inhib: 91*; sEH act: -3; CYP2C9 act: 0.1; CYP2C19 inhib: 7; CYP2C19 activ: 0.9; sEH inhibitor: 2

Results for CCC(C)S(=O)(=O)c1snnc1C (stereo unspecified) ?
CYP2C9 inhib: -12; sEH act: -10; CYP2C9 act: 1.1; CYP2C19 inhib: 4; CYP2C19 activ: 1; sEH inhibitor: 8

Results for CCCS(=O)(=O)N1CCC(C(=O)NCc2ccccc2Cl)CC1 ?
CYP2C9 inhib: -60; CYP2C9 act: 1.6; CYP2C19 inhib: -2; CYP2C19 activ: 1

Results for N#Cc1c(/N=C/c2ccco2)oc(-c2ccccc2)c1-c1ccccc1 ?
CYP2C9 inhib: 73*; sEH act: -6; CYP2C9 act: 0.3; CYP2C19 inhib: 49; CYP2C19 activ: 0.5; sEH inhibitor: 5

How did N#Cc1c2c(c(NCCN3CCOCC3)n3c1nc1ccccc13)CCCC2 do in these assays?
CYP2C9 inhib: 86*; sEH act: 3; CYP2C9 act: 0.1; CYP2C19 inhib: 53*; CYP2C19 activ: 0.5; sEH inhibitor: -2

What do the screens show for `O=C(NC(CO)c1ccccc1)c1ccco1` (stereo unspecified)?
CYP2C9 inhib: 18; sEH act: 8; CYP2C9 act: 0.8; CYP2C19 inhib: 3; CYP2C19 activ: 1; sEH inhibitor: -8

Results for COc1cccc(CSc2nnc(-c3ccco3)n2C)c1 ?
CYP2C9 inhib: 17; sEH act: -5; CYP2C9 act: 0.8; CYP2C19 inhib: 95*; CYP2C19 activ: 0.1; sEH inhibitor: 2

What do the screens show for `O=C(Nc1ccnc(-c2cccnc2)n1)c1ccccc1Cl`?
CYP2C9 inhib: 25; sEH act: 10; CYP2C9 act: 0.8; CYP2C19 inhib: 24; CYP2C19 activ: 0.8; sEH inhibitor: -7

What do the screens show for `O=C(CCSc1ccccc1)NC1CCCC1`?
CYP2C9 inhib: 6; CYP2C9 act: 0.9; CYP2C19 inhib: 83*; CYP2C19 activ: 0.2

What do the screens show for `Cc1ccc(NCc2nnc(SCC(N)=O)n2CCc2ccccc2)cc1`?
CYP2C9 inhib: -14; sEH act: -2; CYP2C9 act: 1.1; CYP2C19 inhib: 2; CYP2C19 activ: 1; sEH inhibitor: 1

How did CCOc1cc(/C=N/NC(=O)c2cc(C)[nH]n2)ccc1OC(=O)c1ccc([N+](=O)[O-])cc1 do in these assays?
CYP2C9 inhib: 39; sEH act: 10; CYP2C9 act: 0.6; CYP2C19 inhib: 6; CYP2C19 activ: 0.9; sEH inhibitor: -10

What do the screens show for `O=C(Nc1cccc(Cl)c1)N(CCCN1CCOCC1)Cc1ccccc1F`?
CYP2C9 inhib: 65*; sEH act: -14; CYP2C9 act: 0.3; CYP2C19 inhib: 28; CYP2C19 activ: 0.7; sEH inhibitor: 14

What do the screens show for `CSc1nsc(SCCN2C(=O)c3ccccc3C2=O)n1`?
CYP2C9 inhib: 52*; sEH act: 1; CYP2C9 act: 0.5; CYP2C19 inhib: 80*; CYP2C19 activ: 0.2; sEH inhibitor: 0

What do the screens show for `CC1(C)Cc2c(C#N)c(NCC3CCCO3)nc(-c3ccco3)c2CO1` (stereo unspecified)?
CYP2C9 inhib: 54*; sEH act: 8; CYP2C9 act: 0.5; CYP2C19 inhib: 13; CYP2C19 activ: 0.9; sEH inhibitor: -7
